Hit rate of the full screen: of about 48,000 compounds, about 13,000 (27%) showed an effect of 50% or more. Some of the results follow.
The molecules below were run on Wolbachia pipientis (assay: Anti-Wolbachia Cell-Based Screen). Details: 5 µM.
Type: functional
Design: scale not given: in the data most compounds retested in dose-response had high values
`CC(NC(=O)c1ccnn1C)c1ccc(OCC2CC2)c(F)c1` (stereo not given) was tested, and the “Percent Effect” value was 28.88%.
With `Cc1cc(C)cc(C(C(=O)O)N(C)CCCN2CCOCC2)c1` (stereo not given) the “Percent Effect” value was 10.88%.
For `CCc1ncc(C(=O)N(C)C2Cc3ccccc3C2)cn1`, the “Percent Effect” value was 0.7414%.
With `CSc1nnc(CNC(=O)Nc2ccccc2Br)n1C` the “Percent Effect” value was 152.8%.
In the case of `COc1cccc(C(C(=O)O)N(C)Cc2ccc(C)o2)c1` (stereo not given), the “Percent Effect” value was 105.1%.
In the case of `COc1ccc(CC(=O)N(C)c2cccnc2N(C)C)c(Cl)c1`, the “Percent Effect” value was 3.868%.
In the case of `COC(=O)c1c(Cl)c(C)nc2onc(C)c12`, the “Percent Effect” value was 101.9%.
For `Cc1ncsc1CN1CC[C@H]2OCC[C@@]2(C(=O)N2CCOCC2)C1.O=C(O)C(F)(F)F`, the “Percent Effect” value was 1.512%.
For `COC(=O)C(NC(=O)c1cc(C)ccc1C)c1cccnc1` (stereo not given), the “Percent Effect” value was -6.12%.
`c1cnnc(N2CCCC(NCc3ccc(-n4ccnc4)cc3)C2)c1` (stereo not given) was tested, and the “Percent Effect” value was 2.731%.
In the case of `O=C(c1ccsc1)N1C[C@@H](CN2CCCC2)[C@@H](CO)C1`, the “Percent Effect” value was 20.63%.
With `Cc1nn(C)c(C)c1CC(=O)NCC1(C(N)=O)CCOCC1` the “Percent Effect” value was 121.1%.
In the case of `CCNc1nc(-c2cccnc2)c(-c2ccnc(NS(C)(=O)=O)n2)s1`, the “Percent Effect” value was 73.47%.
For `Fc1ccc(-c2nc(CN3CCOC(Cn4cccn4)C3)co2)cc1` (stereo not given), the “Percent Effect” value was 92.05%.
In the case of `Cc1ccc(C(=O)N2CC[C@H](N3CCOCC3)[C@H](CCCO)C2)cc1O`, the “Percent Effect” value was -3.81%.
With `COC(=O)c1ccc(N2CCN(C(=O)C(C)C)C(C)C2)cc1` (stereo not given) the “Percent Effect” value was 1.031%.
With `CCc1ccc(CN2CCC3(CC2)C(=O)N(C)CCN3CC2CC2)cc1.O=C(O)C(F)(F)F` the “Percent Effect” value was -26.46%.
In the case of `COc1ccnc(N2CCN(C(=O)c3csc(C(C)C)n3)CC2)n1`, the “Percent Effect” value was -5.502%.
With `Cc1ccc2cc(C(=O)NCCN3CCS(=O)(=O)CC3)c(C)nc2c1` the “Percent Effect” value was -6.636%.
In the case of `Cc1ccc(C(=O)N2CCCCC2CNC(N)=O)cc1F` (stereo not given), the “Percent Effect” value was 100.6%.
With `CCc1n[nH]c(C2CN(Cc3ncc(CC)o3)CCO2)n1` (stereo not given) the “Percent Effect” value was -12.36%.
With `Nc1cc2c(nn1)CCN(C(=O)c1ccc(-c3ccco3)[nH]c1=O)C2` the “Percent Effect” value was 1.419%.
For `CC(C)CC(=O)N1CC(=O)c2sc(Nc3ccc(F)cc3)nc2C1`, the “Percent Effect” value was 97.08%.
In the case of `CC(=O)NCC(=O)N1CCn2cc(CN(C)Cc3ccco3)nc2C1.O=C(O)C(F)(F)F`, the “Percent Effect” value was -4.865%.
For `COC1CCN(Cc2csc(C(C)C)n2)CC1`, the “Percent Effect” value was -2.369%.
With `O=C1CO[C@H]2CN(C3CCOCC3)C[C@H]2N1Cc1ccc(F)cc1` the “Percent Effect” value was 15.12%.
For `CO[C@H]1CCN(Cc2nccs2)C[C@@H]1Cc1ccccc1`, the “Percent Effect” value was 1.604%.
With `Cc1nc(CN2CCCC(NCc3ccc4ccccc4c3)C2)no1` (stereo not given) the “Percent Effect” value was 117%.
For `Cc1nccn1-c1cc(CNC(=O)CCNC(=O)OC(C)(C)C)ccn1`, the “Percent Effect” value was -3.866%.
For `Cc1ccc(Oc2ncccc2C(=O)N(C)CCCN(C)C)cc1`, the “Percent Effect” value was 116.5%.
For `CC(C)=CCN1CCN(Cc2ncc[nH]2)[C@H]2CS(=O)(=O)C[C@H]21`, the “Percent Effect” value was -11%.
With `CN(CC1CCOC1)c1ncc(Br)cn1` (stereo not given) the “Percent Effect” value was 108.2%.
`COCCn1ccnc1-c1cc(CN2CCCCC2)cs1` was tested, and the “Percent Effect” value was -8.994%.
In the case of `CCN(Cc1ccc2c(c1)OCO2)C(=O)CCc1c(C)nc(C)[nH]c1=O`, the “Percent Effect” value was -8.876%.
In the case of `O=C(c1ccccn1)N1CCc2c(nc(N3CCCC3)[nH]c2=O)C1`, the “Percent Effect” value was -8.561%.
For `CO[C@H]1CN(C(=O)c2ccc3oc(C)cc3c2)C[C@@]12CCCO2`, the “Percent Effect” value was 96.35%.
In the case of `Cc1cn2c(n1)CCC(NC(=O)CCn1ccnn1)C2` (stereo not given), the “Percent Effect” value was -2.127%.
`CC(C)Cc1nnc(NCc2ccsc2)o1` was tested, and the “Percent Effect” value was -5.765%.
For `CN(C(=O)CNc1ccc(C#N)cc1)C1CCN(c2ccccn2)CC1`, the “Percent Effect” value was 6.622%.
`CC(C)CCN1CC2(CCN(C(=O)C3(C)CC3)CC2)OC1=O` was tested, and the “Percent Effect” value was 1.386%.
With `Cc1c(CN2CCCC2(C)C(=O)NC2CCCC2)cnn1C` (stereo not given) the “Percent Effect” value was 156.7%.
`COc1cccc(CCC2CCCN(C(=O)c3cnccn3)C2)c1` (stereo not given) was tested, and the “Percent Effect” value was -42.01%.
In the case of `Cc1cc(C)n(Cc2cccc(C(=O)NCCN3CCOCC3)c2)n1`, the “Percent Effect” value was -2.99%.
With `CCS(=O)(=O)N1CCOC(CCCc2ccccc2)C1` (stereo not given) the “Percent Effect” value was -15.33%.
With `CCNc1ncc(C(=O)N2CCC(c3ccccc3C(=O)O)C2)cn1` (stereo not given) the “Percent Effect” value was -1.411%.
For `CC1(C)CCN(S(=O)(=O)N2CCCC(c3cccc(C(=O)O)c3)C2)CC1` (stereo not given), the “Percent Effect” value was 0.9326%.
In the case of `CC(C)C(=O)N1CCC(n2nc(-c3ccco3)ccc2=O)CC1`, the “Percent Effect” value was 101.9%.
`COc1ccc(C)cc1NC(=O)Cn1nc(C)c(C#N)c1N` was tested, and the “Percent Effect” value was -0.6679%.
For `CN(C)CCOCc1cncc2c1CCN(C1CCOCC1)C2.O=C(O)C(F)(F)F.O=C(O)C(F)(F)F.O=C(O)C(F)(F)F`, the “Percent Effect” value was 96.48%.
In the case of `CCC(CC)Cn1ncc(N2CCOCC2)cc1=O`, the “Percent Effect” value was 7.831%.
`CCc1ccc(C(=O)N(c2cccnc2)C(C)C)cc1S(C)(=O)=O` was tested, and the “Percent Effect” value was -4.905%.
`CC(C)NC(=O)N1CCC2(COCc3cnc(-c4ccccc4)nc32)C1` (stereo not given) was tested, and the “Percent Effect” value was -4.544%.
For `CC(C)c1nnc(NC(=O)Cc2ccc(F)cc2)[nH]1`, the “Percent Effect” value was -66.88%.
In the case of `CC(C)OCCCNC(=O)CS(=O)(=O)Cc1ccc(C(C)(C)C)cc1`, the “Percent Effect” value was 103.7%.
In the case of `CCCC(=O)N1CCc2c(CNS(C)(=O)=O)cncc2C1.Cl`, the “Percent Effect” value was 100.5%.
`Cc1ccc(CN2CC[C@H]3[C@H](CO[C@H]3CN(C)C)C2)o1.O=C(O)C(F)(F)F.O=C(O)C(F)(F)F` was tested, and the “Percent Effect” value was -5.785%.
`Cc1ccccc1OCC1CCCN(C(=O)Cc2c[nH]c(=O)[nH]c2=O)C1` (stereo not given) was tested, and the “Percent Effect” value was -4.345%.
With `N#Cc1cccc(NC2CC(=O)N(Cc3ccccc3Cl)C2)n1` (stereo not given) the “Percent Effect” value was -1.238%.
With `NCCc1nc(N(Cc2nccs2)C2CC2)c2ccccc2n1` the “Percent Effect” value was 3.563%.
`Cc1ccc(C(=O)N2CCCC(C(=O)N3CCCCC3)C2)c(O)c1` (stereo not given) was tested, and the “Percent Effect” value was -5.568%.
In the case of `CNC(=O)CC1CCN(Cc2nc(-c3cccc(Cl)c3)oc2C)CC1`, the “Percent Effect” value was -0.6077%.
In the case of `Cc1cnn(CCCN2C(=O)CCc3ccccc32)c1`, the “Percent Effect” value was 16.17%.
In the case of `Cn1cc(CNCCNC(=O)Cc2ccccc2)c(-c2cccnc2)n1`, the “Percent Effect” value was 13.61%.
In the case of `Cc1ccc(O)c(C(=O)N2CCCC(NC(=O)C(C)C)C2)c1` (stereo not given), the “Percent Effect” value was 85.08%.
For `CCN1CCN(c2ccc(F)cc2C(C)NCc2ccnn2C)CC1` (stereo not given), the “Percent Effect” value was -1.019%.
